This passage reports INHIBITION results from ChEMBL document CHEMBL4513216, “Probing the Open Global Health Chemical Diversity Library for Multistage-Active Starting Points for Next-Generation Antimalarials” (ACS Infect Dis, 2020).

The campaign covered roughly 65,000 compounds. About 2,100 (3.2%) showed an effect of 50% or more. The median lay at about -52%. Many of the other results were omitted from the sample, so strong results are more common in it than they were.

The experiment has as its system Plasmodium falciparum. In words: Screen against P. falciparum Asexual Blood Stage (ABS), at 5uM. It is filed as functional, Dd2. The settings on record: tested at 5 uM.
On to `COc1ccc(CN2C[C@H]3CN(c4cncnc4)C(=O)[C@H]3C2)cc1`, for which the INHIBITION is -49.1%.
The result for `COCC1COCCC12CCN(C(=O)Cc1cccc(OC)c1)CC2` (stereo not given) reads -3.52%; that for `O=C(c1ccnc(-n2cnnc2)c1)N1CCCC2(CCNC2)C1` (stereo not given), -120%; that for `Cc1noc(C)c1CN1CC[C@@H]2O[C@H](COCC3CC3)CC[C@@H]21`, -4.95%.
The result for `COCCN1C[C@H]2[C@@H](C1)N(C(=O)COc1ccccc1)CC[C@H]2OC` reads -98.8%.
Take `Cc1noc(C)c1CN1CCCC2(C1)CN(c1nncs1)CCO2` (stereo not given): the INHIBITION came out at -18.9%.
For `COc1ccc2c(c1)c(C(=O)Nc1cc(C)n(C)n1)cn2C(C)C` the value was 9.46%; for `CN1CCC2(CC1)C(=O)N(C)c1ccc(F)cc12`, -95.4%; for `Cc1cc(CNC2(c3ccccc3)CCCCC2)no1`, 44.9%.
The result for `Cn1cc(C2=CCN(CCC(=O)NCc3ccc(Cl)cc3)CC2)cn1` reads 5%; that for `O=C(c1ccc[nH]1)N1CCC2(CCCN2Cc2cccnc2)CC1`, -9.26%; that for `CC(C)=CCN1CCC2(CC1)c1ccccc1[C@@H](N1CCSCC1)[C@@H]2O`, 78.5%.
The result for `c1ccc(Sc2ccc3c(c2)OCO3)c(CNC2=NCCN2)c1` reads 83.7%; that for `Clc1ccccc1CCN1CCN(c2ccc3nncn3n2)CC1`, 74.9%.
`Cc1cnc(N2CC[C@H]3[C@H](C[C@@H](CN(C)C)N3C)C2)nc1`: the INHIBITION is recorded as -51.8%.
For `Cc1cccc(CN2CC[C@@H]3[C@@H]2CCN3C(=O)c2cc(C)on2)n1` the value was -95.7%.
For `c1cc(CN2CC[C@@H]3CN(c4cnccn4)C[C@@H]3C2)ccn1` the value was -72.2%; for `Cc1n[nH]c2c1C(c1ccc3c(c1)OCO3)SCC(=O)N2` (stereo not given), -22%; for `Cn1ccc2c(C(=O)NC3CN4CCC3CC4)cccc21` (stereo not given), 3.44%.
Consider `CCc1[nH]c2c(CNc3cc(C)nc(NC)n3)cc(C)cc2c1C`, for which the INHIBITION stood at 85.1%.
For `CNC(=O)[C@H]1C[C@@H]2CN(C(=O)c3cncc(C)c3)C[C@@H]2N1C` the value was -93.3%.
The result for `c1coc(CN2CC[C@@H]3O[C@@H](COCc4ccncc4)CC[C@@H]32)c1` reads -70.4%.
For `CCc1c(C)sc2ncnc(N3CC[C@@H](N4CCC(O)CC4)[C@H](O)C3)c12` the value was 75.5%; for `c1cnc(N2CCO[C@H]3CN(Cc4ccsc4)C[C@H]32)nc1`, 35.9%; for `O=S1(=O)c2ccccc2OCC2(CCN(CCO)CC2)CN1CC1CC1`, 76.9%.
As for `C=Cc1cccc(CN2C[C@@H](CN(C)CC)[C@@H](CO)C2)c1`, the INHIBITION came to 87.6%.
The result for `Cc1ccc(N2CCO[C@H]3CN(Cc4cccs4)C[C@H]32)nn1` reads -11.3%.
For `FC1(F)CCNCC12CCN(c1ccccn1)C2` (stereo not given) the value was 58.6%; for `Cc1cnn(CC2CCN(CC(O)c3ccccc3Cl)CC2)c1` (stereo not given), 78%.
The result for `O=C1[C@H]2CN(Cc3ccncc3)C[C@H]2CN1c1cncnc1` reads -49.7%; that for `CC(C)(O)c1cn(C[C@H]2C[C@@H]3CCN2C[C@@H]3C(=O)N2CCOCC2)nn1`, -62.4%; that for `Cn1ccc(CN2CCOCC23CCNCC3)n1`, -75.7%.
Turning to `COCCn1c(C(=O)NCc2n[nH]c(C)n2)cc2ccccc21`, the INHIBITION is on record as -74.2%.
The result for `CNC(C)Cc1ccccc1Sc1ccc(O)cc1` (stereo not given) reads 88.2%; that for `c1ccc(CN2C[C@@H]3OCCN(c4ncccn4)[C@@H]3C2)nc1`, -56.2%.
As for `OCC1CCCCN1c1ccc(-c2nc(-c3ccccc3F)no2)cn1` (stereo not given), the INHIBITION is 75.5%.
For `O=C1OCCC1N1CCN(C(=O)Cc2ccccc2Cl)CC1` (stereo not given) the value was -47.5%.
The result for `CC(C)[C@H](N)C(=O)N1CCSc2ccccc2C1` reads 73.7%; that for `O=C1[C@@H]2CCN(Cc3ccoc3)C[C@@H]2OCCN1c1cccnc1`, 23.5%; that for `CCOCCCn1c(NC(=O)c2cc(C)on2)nc2ccccc21`, 71.5%.
The result for `c1cncc(OC[C@@H]2CCC[C@@]23CN(Cc2nccs2)CCO3)c1` reads -85.2%.
For the compound `O=C(CC[C@@H]1CCCN2CCCC[C@H]12)NCCc1cc(O)ncn1`, the INHIBITION was -119%.
The result for `COCC(=O)NC(C)Cc1cccc(OC)c1` (stereo not given) reads -118%.
For `CCCN1CCN(C(=O)c2cnc(C)nc2)[C@H]2CS(=O)(=O)C[C@H]21` the value was -183%; for `CC(Cn1ccnc1)NCc1cc(Br)c2c(c1)OCO2` (stereo not given), 6.16%.
On to `CN(C)Cc1cncc2c1CCN(Cc1cnn(C)c1)C2`, for which the INHIBITION is recorded as -86.8%.
For the compound `O=C(N[C@H]1CN[C@H]2CCCO[C@H]21)c1cccnc1`, the INHIBITION is listed as -13.5%.
Consider `COc1cccc(CN2CCN3C(=O)NC[C@H]3C2)n1`, for which the INHIBITION is given as -90.1%.
For `c1ccc(-c2nnc(CNC3CCCN(c4cccnn4)C3)o2)cc1` (stereo not given) the value was 75.8%; for `c1cnc(N2CCOCC3(CCCN(Cc4cccs4)C3)C2)nc1` (stereo not given), -15.6%; for `CN1C(=O)CC2(CCNCC2)c2ccccc21`, 2.59%.
The result for `O=C1N(Cc2cccc(Cl)c2)CCC12CCCNC2` (stereo not given) reads 80.7%; that for `Cc1ccc(N2CCO[C@H]3CN(Cc4cccnc4)C[C@H]32)nn1`, -18.3%; that for `COc1cc(N2CC[C@@H]3OCCN(C)[C@H]3CC2)ncn1`, -67.4%.
Take `O=C(C1CCCO1)N1CCC2(CC1)CNCCO2` (stereo not given): the INHIBITION is -75.2%.
The result for `CN1CCN(c2ncccn2)CC12CCC(=O)N(CC1CC1)CC2` (stereo not given) reads -74.4%; that for `CC(NC1CCCC1)c1ccccc1-n1cccn1` (stereo not given), 81%; that for `COc1ccc(Cl)cc1CNCCCn1ccnc1`, 82.3%.
For `Cc1cc(N2CCC(NC(C)Cc3ccsc3)CC2)nc(C)n1` (stereo not given) the value was 85.8%; for `O=S(=O)(NC[C@H]1C[C@@H]2CCN1C[C@@H]2CN1CCCC1)c1ccc(Cl)cc1`, 89.4%; for `CN(C)CCN(C)C(=O)Cn1cccc2cc(-c3ccc(F)cc3)nc1-2`, 86.8%.
For `Cc1cnn(CCNCC(O)c2ccc(C(F)(F)F)cc2)c1` (stereo not given) the value was 72.6%.
Take `Cc1cccc(Nc2ccc(C3CCCCN3)cn2)n1` (stereo not given): the INHIBITION is reported as 81.4%.
The result for `c1ccc(OC[C@]23COC[C@H]2CN(Cc2ccoc2)C3)nc1` reads 15.8%.
For `c1ccc2nc(CN3CCCC3c3noc(C4CC4)n3)ccc2c1` (stereo not given) the value was 72.7%; for `Cc1cccc(CN2C[C@@H]3COC[C@H](NS(C)(=O)=O)[C@@H]3C2)n1`, -96.6%; for `Cc1c(C)n(CC(O)CN2CCC(C)CC2)c2c(Cl)cccc12` (stereo not given), 83%.
The result for `O=C([C@H]1C[C@H]2OCC[C@H]2N(Cc2ccccn2)C1)N1CCCCO1` reads -88.5%; that for `Cc1nc[nH]c1CN1CCCC12CCN(c1ccccn1)CC2`, -15.3%; that for `c1cc2c(cc1CN1CC[C@H]3CO[C@H](CN4CCCC4)[C@H]3C1)OCO2`, 78.6%.
As to `CO[C@@H]1CCN(C2CCOCC2)C[C@@H]1Cc1ccccc1`, the INHIBITION is on record as 80.8%.
For `CC(C)CN1CCC2(CC1)C(=O)Nc1ccc(C(=O)N(C)C)cc12` the value was -21.2%; for `O=C1OCCC1N1CCN(C(=O)Cc2c[nH]c3ccccc23)CC1` (stereo not given), -131%; for `Cn1ccnc1CN1CCN2C[C@H](Oc3cncnc3)C[C@H]2C1`, -70.4%.
For `CC1=N[C@@]2(CC[C@@H]3CN(Cc4ccccc4C)C[C@@H]32)C(=O)N1CC1CC1` the value was 85.1%.
For `O=C(C1CCC1)N1CCC2(CC1)CNCCO2` the value was -16.3%; for `CC(O)CN1CCC(CNCc2ccc(OC(F)(F)F)cc2)CC1` (stereo not given), 86.9%.
On to `N#Cc1cccc(CN2C[C@@H]3CN(c4ncccn4)C[C@@H]3C2)c1`, for which the INHIBITION is 19%.
With `Cc1nc(=O)c(CC(=O)N2C[C@H]3CC[C@@H](C2)N(CC2CCC2)C3)c[nH]1`, the INHIBITION was -30%.
For `c1csc(CN2CC[C@H]3C[C@H](c4ccncn4)O[C@@H]3C2)c1` the value was -71.5%; for `O=C1CN(C(=O)c2ccc(F)cc2)CC(O)CN1Cc1cccs1` (stereo not given), 88.8%; for `c1cncc(COC[C@H]2CC[C@H]3[C@H](CCN3Cc3nccs3)O2)c1`, -35.5%.
For `Cc1csc([C@@H]2C[C@@H]3CCN(Cc4cc(C)on4)C[C@H]3O2)n1` the value was -19.3%; for `CCn1ccnc1CN1CCN(C(C)C)CC1C` (stereo not given), -35.9%.
For `CCC(NCc1ccccc1Cl)c1ccccc1OCC(=O)NC` (stereo not given) the value was 74.7%; for `Cc1ncc2c(c1CNC(=O)C1(C)CCCO1)CCNC2` (stereo not given), -148%; for `O=C(c1ccno1)N1CC[C@@H]2CN(C3CCOCC3)CCO[C@@H]2C1`, -25%.
As for `CC(NCCc1nccn1Cc1ccccc1)c1cccs1` (stereo not given), the INHIBITION stood at 86.8%.
As to `O=C(CCN1CCCC1c1cccc2c1OCCO2)N1CCCCC1` (stereo not given), the INHIBITION is 73.2%.
In the case of `CC(=O)N1CCC2(CC1)c1ncc(-c3cccnc3)n1CCN2C`, the INHIBITION was -45.5%.
The result for `CC(C)c1cc(N2CCCC3(CCN(C)C3)C2)ncn1` (stereo not given) reads -28.1%; that for `c1ccc(-c2nc3c(c(NCc4n[nH]c5c4CCC5)n2)CCNC3)cc1`, 89.6%.
On to `CS(=O)(=O)N1CCC2(CCCN(Cc3ccccn3)C2)C1` (stereo not given), for which the INHIBITION is reported as -32.2%.
Take `CC1(C)CC(N(Cc2ccccc2)Cc2ncc[nH]2)CC(C)(C)N1`: the INHIBITION stood at 70.3%.
The result for `CCCn1ccnc1CN1CCCC1c1ccccn1` (stereo not given) reads 86.8%; that for `Cc1c(-c2ccccc2)nc2c(c(C)c(C)n2CCN(C)C)c1N`, 80.1%.
For `c1cncc(O[C@@H]2CC[C@H]3[C@H]2OCCN3C2CCCC2)c1` the value was -118%.
The result for `CCS(=O)(=O)NC[C@]12COC[C@H]1CN(Cc1ccncc1)C2` reads -65.2%; that for `Fc1ccc(CN2C[C@@H](OCc3ccccn3)[C@H]3COC[C@H]32)cc1`, -62.3%.
For the compound `CC[C@H](C)[C@@H](CO)NC(C)Cc1ccc(F)cc1` (stereo not given in full), the INHIBITION is recorded as 41.2%.
The result for `O=C(Cc1cnc(-c2c(Cl)cccc2Cl)s1)N1CCC2(CC1)OCCO2` reads -87.1%; that for `CCC(CC)NCC(C)Oc1cccnc1` (stereo not given), -116%; that for `c1cncc(CN2C[C@H]3CCC[C@@H](CNc4cnccn4)[C@H]3C2)c1`, -3.45%.
For `CCS(=O)(=O)N1CCN(CC2CC2)c2ncccc2C1` the value was -94.6%; for `CN1C[C@@H]2C[C@H](C(=O)Nc3cccnc3)[C@H](C1)O2`, -69.3%.
